# Assay results taken from PubChem BioAssay AID1347131 (National Center for Advancing Translational Sciences (NCATS), 2019).
# The whole screen tested about 410,000 compounds, of which about 2,000 (0.49%) were called active. About 8% were inconclusive and are not listed. This excerpt belongs to a sample that is enriched for actives. A number with no mark means an inactive call. The call rests on the fitted dose curve; tested in HEK293 reporter line.
# Test: qHTS Assay for Foot and Mouth Disease Virus Antivirals: Primary Screen against the MLPCN compound library; further: nearly all actives have a fitted effect of over 55% in size
# Conditions: FMDV antiviral cell-based qHTS; series mostly up to 57.9 µM; activity, negative = inhibition: at the top concentration
# Potency means the concentration at half of the fitted maximal effect.
SMILES,"activity, negative = inhibition",Potency
Cc1ccccc1N1CCN(C2CCCN(C(=O)CCC3(C)CC3)C2)CC1 (stereo not drawn),-31.3%,
CC(C)c1cc(Br)c(NC(=O)Nc2cccnc2)c(Br)c1,-33.2%,
Brc1ccc(OCc2ccccc2)c(CNCc2ccncc2)c1,,20 µM (active)
Cc1ccc(C(=O)COC(=O)c2cccc(NC(=O)c3ccc([N+](=O)[O-])cc3[N+](=O)[O-])c2)cc1,,20 µM (active)
CO/N=C\c1cc(C(=O)c2ccc(Cl)cc2Cl)cn1C,-30.8%,
Cc1ccc(C)c(N2CCN(C(=O)c3cnn(-c4ccccc4Cl)c3C3CCN(C(=O)OC(C)(C)C)CC3)CC2)c1,-38.2%,
Cc1ccc(S(=O)(=O)N(C)C)cc1NC(=O)CSc1nc2ccccc2[nH]1,-42%,
COc1ccc([N+](=O)[O-])cc1NC(=O)C(C)OC(=O)C1CCCC1 (stereo not drawn),-48.6%,
CN(c1ccccc1)S(=O)(=O)c1ccc(Cl)c(C(=O)Nc2nc3ccccc3[nH]2)c1,-40.3%,
Cc1ccc(C(=O)Nc2cc(-c3nc4cc(Cl)ccc4o3)ccc2C)c(C)c1,-31.2%,
C=C(C)C(=O)N1CC2(CC(c3cccc(NC(=O)COc4ccc(Cl)cc4)c3)=NO2)C[C@@H]1C(N)=O (stereo partly drawn),-30.8%,
CCOc1cccc(C(=O)Nc2ccc(S(=O)(=O)N(Cc3ccccc3)c3ccccc3)cc2)c1,-35.6%,
CC(C)(C)c1ccc(C(=O)O/N=C(\N)c2ccccc2)cc1,-71.3%,
CCN1CCN(C(=O)C2CCN(c3nnc(C)c4c(C)n(-c5ccc(C)cc5)nc34)CC2)CC1,-31%,
CC12C(=O)N(c3cccc(OC(=O)c4ccco4)c3)C(=O)C1C1c3ccccc3C2c2ccccc21 (stereo not drawn),-42.3%,
Cc1ccc2c(c1)Cc1nc3ccccc3nc1-2,,14.1 µM (active)
COc1ccc(Br)cc1CNC(=O)CCc1nc(-c2ccc(C)cc2)no1,-32.7%,

SMILES,"activity, negative = inhibition",Potency
CCOC(=O)C1(CCOc2ccccc2)CCN(Cc2ccc(OC)c(O)c2)CC1,-30.3%,
CC(C)(C)OC(=O)C[C@@H]1C/C=C\C[C@@H](CC(=O)N[C@@H](CO)Cc2ccccc2)C(=O)NC[C@@H](c2ccccc2)OC1=O,-31.5%,
CC(C)(C)n1ncc2c(=O)n(CC(=O)NCc3ccccc3)cnc21,,20 µM (active)
Cc1ccc(S(=O)(=O)Nc2nc(C)c(C)s2)cc1,101%,
Cc1ccc(CS(=O)(=O)c2ncc(Cl)c(C(=O)Nc3nc4ccc(F)cc4s3)n2)cc1,-48.8%,
Cc1cc(C)cc(NC(=O)c2ccc3c(c2)nnn3C2CCCC2)c1,-30%,
CC1(C)Cc2ccccc2-c2nnc(SCC(=O)N3CCN(c4ccccc4)CC3)n21,,7.94 µM (active)
CCOc1ccc(C(=O)N(Cc2cc(OC)c(OC)c(OC)c2)c2ccccn2)cc1,-32.4%,
C(=N\Nc1ccc2ccccc2n1)/c1ccc2c(c1)OCCO2,-52.8%,
CCCS(=O)(=O)c1cscc1NC(=O)c1c(-c2c(F)cccc2Cl)noc1C,-35.1%,
CC(C)(C)NC(=O)c1ccc(COc2ccc(Cl)cc2Cl)o1,-39.1%,
COc1ccc(-c2cc(C(F)(F)F)nc(N3CCN(C)CC3)n2)cc1OC,-35.9%,
COc1ccc(CCNc2nc(-c3ccc(OC)c(OC)c3)cc(C(F)(F)F)n2)cc1OC,-30.5%,
Cc1cccc(C)c1-n1nnnc1C(c1ccnc2ccccc12)N(CCN(C)C)Cc1ccccc1 (stereo not drawn),-41.8%,
Cc1ccccc1-c1nc(CN2CCC(C(=O)NC3CCN(Cc4ccccc4)CC3)CC2)c(C)o1,-29.5%,
COc1cccc(N2C(=O)C3C(C2=O)C3(c2ccccc2)c2ccccc2)c1 (stereo not drawn),,14.1 µM (active)
